Source: PubChem BioAssay AID1159580 (chemical genetic matrix, 2015)
Hit rate of the full screen: of about 5,500 compounds, about 2,000 (36%) were called active. About 18% were inconclusive and are not listed. Cut-off read from the data, not from the text of the source: active = normalized growth mostly below about 0.91 (no sharp cut-off); inconclusive = no clear call, values can overlap the other calls; inactive = mostly above about 0.92. This is one part of the list.

Test: chemical genetic growth profiling, strain panel (AID 1159580);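 note: tested at 20 µM; growth read once vehicle control cultures reached saturation at 30 °C; 1 = growth at the plate median or of vehicle wells; lower values mean less growth of the strain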
Settings: S. cerevisiae deletion strains, growth OD

Measured: normalized growth

CCCCCCCCCCCCCCC(C(=O)O)C(O)(CC(=O)OC)C(=O)O (stereo not given)
inactive: locus YAL021C, strain ccr4, active compounds read low 1.04 | locus YAL026C, strain drs2, active compounds read low 0.997 | locus YAL030W, strain snc1, active compounds read low 1 | locus YBL061C, strain skt5, active compounds read low 0.97 | locus YBR009C, strain hhf1, active compounds read low 0.955 | locus YBR023C, strain chs3, active compounds read low 0.967 | locus YBR171W, strain sec66, active compounds read low 0.999 | locus YBR231C, strain swc5, active compounds read low 0.986 | locus YBR279W, strain paf1, active compounds read low 0.988 | locus YCL011C, strain gbp2, active compounds read low 1 | locus YCL016C, strain dcc1, active compounds read low 1.01 | locus YCL061C, strain MRC1, active compounds read low 0.986 | locus YCL069W, strain vba3, active compounds read low 1.02 | locus YCR088W, strain abp1, active compounds read low 1.02 | locus YDL005C, strain med2, active compounds read low 0.987 | locus YDL040C, strain nat1, active compounds read low 0.985 | locus YDR001C, strain nth1, active compounds read low 1.02 | locus YDR069C, strain doa4, active compounds read low 1.07 | locus YDR137W, strain rgp1, active compounds read low 0.999 | locus YDR159W, strain sac3, active compounds read low 0.996 | locus YDR195W, strain ref2 1.03 | locus YDR297W, strain sur2, active compounds read low 0.994 | locus YDR334W, strain swr1, active compounds read low 1.01 | locus YDR335W, strain msn5, active compounds read low 0.977 | locus YDR392W, strain spt3, active compounds read low 0.857 | locus YEL003W, strain gim4, active compounds read low 0.98 | locus YEL037C, strain rad23, active compounds read low 1 | locus YEL061C, strain CIN8 (second series), active compounds read low 1.01 | locus YER015W, strain faa2, active compounds read low 1 | locus YER016W, strain bim1, active compounds read low 1 | locus YER111C, strain swi4, active compounds read low 0.964 | locus YER155C, strain BEM2 (second series), active compounds read low 0.981 | locus YFR010W, strain ubp6, active compounds read low 1.08 | locus YGL167C, strain pmr1, active compounds read low 0.981 | locus YGL173C, strain kem1, active compounds read low 0.958 | locus YGL227W, strain vid30, active compounds read low 1 | locus YGL240W, strain doc1, active compounds read low 0.987 | locus YGL253W, strain hxk2, active compounds read low 0.966 | locus YHR027C, strain rpn1, active compounds read low 0.994 | locus YHR030C, strain SLT2, active compounds read low 0.973 | locus YHR079C, strain IRE1, active compounds read low 1 | locus YHR142W, strain chs7, active compounds read low 0.927 | locus YJL092W, strain hpr5, active compounds read low 1.01 | locus YJL095W, strain BCK1 (second series), active compounds read low 1 | locus YJL095W, strain BCK1, active compounds read low 0.952 | locus YJL115W, strain asf1, active compounds read low 0.976 | locus YJL154C, strain vps35, active compounds read low 1.01 | locus YJL164C, strain tpk1, active compounds read low 0.979 | locus YJL166W, strain qcr8, active compounds read low 0.976 | locus YJL187C, strain SWE1, active compounds read low 0.995 | locus YJR066W, strain TOR1, active compounds read low 0.898 | locus YKL160W, strain elf1, active compounds read low 0.99 | locus YKR026C, strain gcn3, active compounds read low 0.999 | locus YKR091W, strain srl3, active compounds read low 1.01 | locus YLL001W, strain dnm1, active compounds read low 0.992 | locus YLL026W, active compounds read low 0.997 | locus YLL041C, strain sdh2, active compounds read low 1.01 | locus YLR027C, strain aat2, active compounds read low 0.969 | locus YLR113W, strain HOG1, active compounds read low 1.02 | locus YLR221C, strain rsa3, active compounds read low 0.947 | locus YLR258W, strain gsy2, active compounds read low 1 | locus YLR262C, strain YPT6 (second series), active compounds read low 0.986 | locus YLR320W, strain mms22, active compounds read low 0.996 | locus YLR342W, strain FKS1, active compounds read low 1 | locus YLR357W, strain rsc2, active compounds read low 0.926 | locus YLR370C, strain arc18, active compounds read low 1.01 | locus YLR384C, strain iki3, active compounds read low 1 | locus YML120C, strain ndi1, active compounds read low 1.02 | locus YMR125W, strain sto1, active compounds read low 1.01 | locus YMR129W, active compounds read low 1.01 | locus YMR205C, strain PFK2, active compounds read low 1.04 | locus YMR231W, strain pep5, active compounds read low 0.941 | locus YNL071W, strain lat1, active compounds read low 1.02 | locus YNL183C, strain NPR1, active compounds read low 0.871 | locus YNL209W, strain ssb2, active compounds read low 1.01 | locus YNL248C, strain rpa49, active compounds read low 0.996 | locus YNL322C, strain KRE1 (second series), active compounds read low 1.02 | locus YNR049C, strain mso1, active compounds read low 0.999 | locus YOR001W, strain rrp6, active compounds read low 0.981 | locus YOR070C, strain gyp1, active compounds read low 0.985 | locus YOR080W, strain dia2, active compounds read low 0.994 | locus YOR083W, strain WHI5, active compounds read low 0.967 | locus YOR106W, strain vam3, active compounds read low 0.982 | locus YOR231W, strain MKK1, active compounds read low 1.02 | locus YOR265W, strain rbl2, active compounds read low 1 | locus YOR290C, strain snf2, active compounds read low 1.04 | locus YPL051W, strain arl3, active compounds read low 0.95 | locus YPL078C, strain atp4, active compounds read low 0.996 | locus YPL106C, strain sse1, active compounds read low 0.976 | locus YPL240C, strain hsp82, active compounds read low 1 | locus YPL256C, strain CLN2, active compounds read low 0.999
active: locus YHR013C, strain ard1, active compounds read low 1.62 [resistant] | locus YJL129C, strain trk1, active compounds read low 0.869 | locus YMR058W, strain fet3, active compounds read low 0.9 | locus YOR270C, strain vph1, active compounds read low 1.45 [resistant]
